About 2,100 (3.2%) of roughly 65,000 compounds showed an effect of 50% or more. The median lay at about -52%. The sample as a whole holds a higher share of strong results than the screen did.

This experiment deals with Plasmodium falciparum. Kind of experiment: Screen against P. falciparum Asexual Blood Stage (ABS), at 5uM. In kind it is functional, Dd2. As to conditions: tested at 5 uM.
As for `O=C(C1CCCC1)N1CCC(C2CCN(Cc3ccc(Cl)cc3)C2)CC1` (centres undefined), the INHIBITION came out at 64.3%.

With `CCC(=O)N1CCCCC1c1nc(O)c2c(n1)CN(C(C)=O)CC2` (centres undefined), the INHIBITION is -29.8%.

On to `Cc1cnn(CC2CN(Cc3cccc(OC(C)C)c3)CCO2)c1` (centres undefined), for which the INHIBITION is listed as 35.5%.

In the case of `Cn1nc(CN2CCCC2)c2c1CN(c1cnccn1)CC2`, the INHIBITION was -56%.

With `Fc1cccc(N2CCCC3(CN(Cc4cccnc4)CCO3)C2)c1` (centres undefined), the INHIBITION is listed as 66%.

In the case of `CCN1CCN(S(=O)(=O)c2cc(C)c(C)cc2Br)CC1`, the INHIBITION was 28.4%.

As for `Cc1nc(N)sc1C(=O)N[C@H]1CN(CCO)C[C@@H]1C1CC1`, the INHIBITION is reported as -82.2%.

Consider `Cc1noc([C@@H]2C[C@H]3OCC[C@H]3N(Cc3cc(C)c(C)o3)C2)n1`, for which the INHIBITION was -151%.

In the case of `O=C(c1cccc(Cl)c1)N1CC[C@H]2[C@H]1CCN2CC1CC1`, the INHIBITION was -55.8%.

As to `CN(Cc1ccccc1)CC(O)Cn1cnc2ccsc2c1=O` (centres undefined), the INHIBITION is 19%.

Take `CN1CCCCCC1C(=O)N1CCCN(c2ccccc2)CC1` (centres undefined): the INHIBITION stood at 61.8%.

For the compound `CN1CCC2(COCCN(Cc3cccc(C#N)c3)C2)C1` (centres undefined), the INHIBITION came to 57%.

Regarding `CC(=O)N1CCCC1c1ccnc(Nc2cncnc2)n1` (centres undefined), the INHIBITION was -101%.

With `CCn1ccnc1CNCC(c1ccc(C)s1)N1CCOCC1` (centres undefined), the INHIBITION is 54.1%.

As to `CCn1nc(C)c(CNC(=O)c2nnc3ccc(Cl)cc3n2)c1C`, the INHIBITION was determined as -2.95%.

As to `c1ccc(CN2CC[C@@H]3O[C@@H](COCCN4CCCC4)CC[C@@H]32)nc1`, the INHIBITION is reported as -36%.

As to `CC(C)Cc1ncc2c(n1)CN(c1nc3ccccc3cc1CO)C2`, the INHIBITION is given as -50%.

Consider `CNc1cccc(C2CCCN(Cc3ncc[nH]3)C2)n1` (centres undefined), for which the INHIBITION is reported as -20.8%.

Turning to `CN(Cc1ccccc1F)C(C(N)=O)c1ccccc1` (centres undefined), the INHIBITION was -90%.

As to `CC(CN1CCCC1=O)NC(=O)Nc1ccccc1Cn1cccn1` (centres undefined), the INHIBITION is on record as -4.06%.

Regarding `COCC(=O)N1C[C@H]2CCC[C@@]2(COC)C1`, the INHIBITION is -47.2%.

`COc1ccc(-c2n[nH]c(C)c2CC(=O)NCC2CCOCC2)cc1`: the INHIBITION is 6.29%.

Regarding `COc1ccc(CN2C[C@@H]3OCCN(CC4CCCO4)[C@@H]3C2)cc1` (some centres undefined), the INHIBITION is listed as -115%.

As to `CS(=O)(=O)N1CC(c2nc(N)ncc2-c2ccc(F)cc2)C1`, the INHIBITION is recorded as -47.4%.

`CC[C@@H](C)[C@@H](N)C(=O)Nc1cccc(-c2cnc(N(C)C)nc2)c1`: the INHIBITION was -60.2%.

Consider `c1ccc(OC2CCCC2)c(CNC2CCc3ncnn3C2)c1` (centres undefined), for which the INHIBITION is given as 20.5%.

`O=C(CCCOc1ccccc1F)NCCCC(=O)Nc1cn[nH]c1`: the INHIBITION is -97.2%.

In the case of `COc1ccccc1C1(CNc2nnc(C)c(C)c2C#N)CCCC1`, the INHIBITION came out at 58.4%.

Take `COCCN1CCN(CC(C)(O)c2cccc(C(F)(F)F)c2)CC1` (centres undefined): the INHIBITION was found to be 20.5%.

On to `Cc1nc(-c2ccccc2)cc(C2CCNCC2)n1`, for which the INHIBITION is listed as 57.8%.

Consider `COCC(Nc1ncnc2c1CCNCC2)c1ccccn1` (centres undefined), for which the INHIBITION was -66.2%.

As to `CCC(CO)N(Cc1ccc(C(=O)O)cc1)Cc1ccsc1` (centres undefined), the INHIBITION is given as -74.7%.

In the case of `O=C(NCC1CCCCC1)NC1CCCc2c1cnn2CCO` (centres undefined), the INHIBITION is reported as -133%.

In the case of `COc1cccc(CN2CCCCC2CN2CCOCC2)c1F` (centres undefined), the INHIBITION is 4.8%.

As for `COCCCNC(=O)CN(C)C(C)c1nc(C(C)C)no1` (centres undefined), the INHIBITION is given as -119%.

Take `Cc1noc(C)c1CN(C)C(=O)NC1CCN(C2CC2)CC1`: the INHIBITION is listed as -155%.

On to `Cc1cc(C(=O)N2CCCC3(COCCN(CCN(C)C)C3)C2)no1` (centres undefined), for which the INHIBITION is reported as -49.7%.

As to `Cc1cc(CN2CCC(CNS(=O)(=O)c3c(C)noc3C)CC2)c(C)o1`, the INHIBITION is on record as 28.4%.

As for `N#CC1(C(=O)N2C[C@@H]3CC[C@H]2CN(Cc2cscn2)C3)CCOCC1`, the INHIBITION was -81.2%.

For `COCCN(C)C[C@@H]1CN(C(=O)c2ccc(=O)n(C)c2)C[C@@H]1CO`, the INHIBITION is on record as -237%.

Take `O=C(NCCc1ccccc1F)NCC(O)c1cccc(F)c1` (centres undefined): the INHIBITION was -156%.

Turning to `CC(=O)c1cc(CN2C[C@@H]3CC[C@H]2CN(S(=O)(=O)N(C)C)C3)cs1`, the INHIBITION was -60.2%.

For `COc1ccc2c(ccn2CC(=O)NC[C@@H]2CCCN3CCCC[C@H]23)c1`, the INHIBITION is listed as -57.3%.

Take `CC(C)(C)c1nc(CN(CCC2CCCCC2)CC(N)=O)no1`: the INHIBITION is listed as -85.5%.

With `CC(=O)N1CCC(NC(=O)N(C)Cc2c(C)noc2C)CC1`, the INHIBITION is given as 51.4%.

As for `CC(C)(CNC(=O)COc1cccc(F)c1)C(N)=O`, the INHIBITION is 60.6%.

For the compound `CC(OCC1CC1)C(=O)Nc1ncn(CC(=O)N2CCCCCC2)n1` (centres undefined), the INHIBITION was 36.5%.

For `CCOc1cccc(C(=O)Nc2ccncc2)c1`, the INHIBITION was -39.7%.

Consider `CNc1ncc(CN(C)C(=O)CCc2[nH]nc3c2CCCC3)cn1`, for which the INHIBITION is given as -74.2%.

As to `CN(Cc1nccn1C)C1CCCN(CCCc2ccccc2)C1` (centres undefined), the INHIBITION is given as 63.9%.

Consider `CC(C)N1CCC(CNCc2c[nH]nc2C(C)(C)C)C1` (centres undefined), for which the INHIBITION is -90.2%.

`O=C(CCc1ccccc1)NCC1CCN(Cc2cccs2)CC1`: the INHIBITION is -7.73%.

In the case of `O=C1CC(c2ccncc2)c2c(sc3c2CCCC3)N1` (centres undefined), the INHIBITION came to 56.8%.

In the case of `CN(C)CCNCC1(O)CCCN(Cc2cccc(F)c2F)C1=O` (centres undefined), the INHIBITION is on record as -65.2%.

The record behind these values is ChEMBL document CHEMBL4513216, “Probing the Open Global Health Chemical Diversity Library for Multistage-Active Starting Points for Next-Generation Antimalarials” (ACS Infect Dis, 2020).
